# Laboratory results taken from PubChem BioAssay (NCI).
# This is part of a sample that, as a whole, favours compounds with a hit. Of some 79,000 tested, about 15% had one in any assay. A number with no mark means an inactive call. Active and inactive are the calls of the source. Rule as the data show it: active = growth inhibition above about 70%; inactive = the rest.
# Assays:
# [1] = NCI Yeast Anticancer Drug Screen. Data for the rad52 strain (AID 147);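 also: 0% = growth of vehicle-treated control cultures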; settings: S. cerevisiae rad52 mutant growth inhibition, stronger effect = higher value
# How it was run: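 Screen used a yeast mutant impaired in DNA repair. After compound exposure, growth was measured. Values reflect inhibition compared with vehicle-treated cells.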
# [2] = NCI Yeast Anticancer Drug Screen. Data for the wt1 strain (AID 149);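 also: 0% = growth of vehicle-treated wt1 cultures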; settings: S. cerevisiae wt1 strain (SPY 50644) growth inhibition, stronger effect = higher value
# How it was run: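 Readout: yeast growth inhibition, normalised to vehicle controls, in the wt1 strain exposed to test compounds.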
# [3] = NCI Yeast Anticancer Drug Screen. Data for the mgt1 strain (AID 153); settings: S. cerevisiae mgt1 mutant growth inhibition, stronger effect = higher value
# How it was run: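 Genetically defined yeast (mgt1) treated with compound; inhibition of growth expressed against vehicle-treated controls.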
# [4] = NCI Yeast Anticancer Drug Screen. Data for the rad50 strain (AID 155);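 also: 0% = growth of vehicle-only cultures of the same strain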; settings: S. cerevisiae rad50 strain growth inhibition, stronger effect = higher value
# How it was run: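 Compounds were tested on a yeast strain with an engineered DNA damage repair alteration; the reported value is growth inhibition normalised to vehicle treatment.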
# [5] = NCI Yeast Anticancer Drug Screen. Data for the mec2-1 strain (AID 157); settings: S. cerevisiae mec2-1 strain, stronger effect = higher value
# How it was run: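 Readout is yeast growth inhibition, normalised to vehicle-treated controls, in the mec2-1 strain exposed to compound.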
# [6] = NCI Yeast Anticancer Drug Screen. Data for the rad14 strain (AID 159);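 also: 0% = growth of vehicle-treated control cultures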; settings: S. cerevisiae rad14 strain growth inhibition, stronger effect = higher value
# How it was run: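 Compound-treated yeast with a defined DNA-repair lesion; growth inhibition normalised to vehicle-treated cultures.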
# [7] = NCI Yeast Anticancer Drug Screen. Data for the sgs1 mgt1 strain (AID 161);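 also: 0% = growth of cultures given vehicle only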; settings: S. cerevisiae sgs1 mgt1 strain, stronger effect = higher value
# How it was run: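 Yeast cells carrying a defined DNA-repair defect were exposed to test compounds. Growth inhibition was measured relative to vehicle-treated controls.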
# [8] = NCI Yeast Anticancer Drug Screen. Data for the CLN2oe strain (AID 163);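 also: 0% = growth of vehicle-only control cultures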; settings: S. cerevisiae CLN2oe strain, stronger effect = higher value
# How it was run: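 Values reflect how much compound exposure reduced yeast growth, referenced to vehicle-exposed cells. Assay organism is a strain with a defined genetic change affecting cell-cycle control.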
# [9] = NCI Yeast Anticancer Drug Screen. Data for the cln2 rad14 strain (AID 165);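 also: 0% = growth equal to vehicle treated cultures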; settings: S. cerevisiae cln2 rad14 strain, stronger effect = higher value
# How it was run: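 Relative to vehicle controls, growth inhibition of compound-treated cln2 rad14 yeast was recorded.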
# [10] = NCI Yeast Anticancer Drug Screen. Data for the bub3 strain (AID 167); settings: S. cerevisiae bub3 mutant strain, stronger effect = higher value
# How it was run: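 Growth of a checkpoint-deficient yeast mutant is measured after compound exposure. Values represent inhibition relative to vehicle.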
# [11] = NCI Yeast Anticancer Drug Screen. Data for the mlh1 strain (AID 171);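 also: 0% = growth of vehicle-treated control cultures of the same strain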; settings: S. cerevisiae mlh1 strain growth inhibition, stronger effect = higher value
# How it was run: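 Steps: expose the defined-mutant yeast strain to compound; expose a parallel culture to vehicle; measure growth; express compound effect as inhibition relative to the vehicle culture.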
# [12] = NCI Yeast Anticancer Drug Screen. Data for the sgs1 strain (AID 173);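 also: 0% = growth of vehicle-only control cultures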; settings: S. cerevisiae sgs1 mutant, stronger effect = higher value
# How it was run: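 Treat defined-mutant yeast with compound; measure growth; calculate inhibition relative to vehicle-treated cells.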
# [13] = NCI Yeast Anticancer Drug Screen. Data for the mlh1 rad18 strain (AID 175); settings: S. cerevisiae mlh1 rad18 strain growth inhibition, stronger effect = higher value
# How it was run: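 Test agents were incubated with a yeast strain of defined genotype (DNA damage repair defect). Inhibition of growth was derived by comparison with vehicle-exposed cultures.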
# [14] = NCI Yeast Anticancer Drug Screen. Data for the rad18 strain (AID 177); settings: S. cerevisiae rad18 mutant growth inhibition, stronger effect = higher value
# How it was run: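 A genetically defined yeast mutant impaired in DNA damage repair was treated with test compounds, then its growth was measured against cultures receiving vehicle alone.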
# [15] = NCI Yeast Anticancer Drug Screen. Data for the rad50EPP+ strain (AID 151);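 also: 0% = growth of vehicle-treated control cultures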; settings: S. cerevisiae rad50 mutant strain, stronger effect = higher value
# How it was run: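 Exposing the rad50EPP+ strain to each compound, growth was compared with vehicle-only cultures to give inhibition.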
# [16] = NCI Yeast Anticancer Drug Screen. Data for the wt2 strain (AID 169);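 also: 0% = growth of vehicle-treated yeast cultures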; settings: S. cerevisiae wt2 strain growth inhibition, stronger effect = higher value
# How it was run: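 Values express reduction in yeast growth under compound treatment, referenced to vehicle-treated cells.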
# [17] = at 5.0 µM (retest, dose inferred, filed as 0.5)
# [18] = at 50.0 µM (retest, dose inferred, filed as 5.0)
compound,measurement,setting,value
N#CC(C(=O)Nc1ccccc1)C1=C(Cl)C(=O)c2ccccc2C1=O (stereo unspecified),growth inhibition,[1]; at 1.2 µM,7%
same,growth inhibition,[1]; at 3.7 µM,57%
same,growth inhibition,[1]; at 11.0 µM,98% (active)
same,growth inhibition,[1]; at 33.0 µM,98% (active)
same,growth inhibition,[1]; at 100.0 µM,97% (active)
same,growth inhibition,[2]; at 1.2 µM,-23%
same,growth inhibition,[2]; at 3.7 µM,12%
same,growth inhibition,[2]; at 11.0 µM,95% (active)
same,growth inhibition,[2]; at 33.0 µM,97% (active)
same,growth inhibition,[2]; at 100.0 µM,96% (active)
same,growth inhibition,[3]; at 1.2 µM,23%
same,growth inhibition,[3]; at 3.7 µM,6%
same,growth inhibition,[3]; at 11.0 µM,98% (active)
same,growth inhibition,[3]; at 33.0 µM,97% (active)
same,growth inhibition,[3]; at 100.0 µM,97% (active)
same,growth inhibition,[4]; at 1.2 µM,4%
same,growth inhibition,[4]; at 3.7 µM,38%
same,growth inhibition,[4]; [17],9%
same,growth inhibition,[4]; at 11.0 µM,97% (active)
same,growth inhibition,[4]; at 33.0 µM,97% (active)
same,growth inhibition,[4]; [18],98% (active)
same,growth inhibition,[4]; at 50.0 µM,91.8% (active)
same,growth inhibition,[4]; at 100.0 µM,96% (active)
same,growth inhibition,[5]; at 1.2 µM,-8%
same,growth inhibition,[5]; at 3.7 µM,73% (active)
same,growth inhibition,[5]; [17],73% (active)
same,growth inhibition,[5]; at 11.0 µM,98% (active)
same,growth inhibition,[5]; at 33.0 µM,97% (active)
same,growth inhibition,[5]; [18],99% (active)
same,growth inhibition,[5]; at 50.0 µM,93% (active)
same,growth inhibition,[5]; at 100.0 µM,96% (active)
same,growth inhibition,[6]; at 1.2 µM,-26%
same,growth inhibition,[6]; at 3.7 µM,42%
same,growth inhibition,[6]; at 11.0 µM,98% (active)
same,growth inhibition,[6]; at 33.0 µM,97% (active)
same,growth inhibition,[6]; at 100.0 µM,95% (active)
same,growth inhibition,[7]; [17],8%
same,growth inhibition,[7]; [18],98% (active)
same,growth inhibition,[7]; at 50.0 µM,93.1% (active)
same,growth inhibition,[8]; at 1.2 µM,4%
same,growth inhibition,[8]; at 3.7 µM,45%
same,growth inhibition,[8]; at 11.0 µM,98% (active)
same,growth inhibition,[8]; at 33.0 µM,97% (active)
same,growth inhibition,[8]; at 100.0 µM,96% (active)
same,growth inhibition,[9]; [17],53%
same,growth inhibition,[9]; [18],98% (active)
same,growth inhibition,[9]; at 50.0 µM,91.8% (active)
same,growth inhibition,[10]; at 1.2 µM,-49%
same,growth inhibition,[10]; at 3.7 µM,-5%
same,growth inhibition,[10]; [17],62%
same,growth inhibition,[10]; at 11.0 µM,97% (active)
same,growth inhibition,[10]; at 33.0 µM,97% (active)
same,growth inhibition,[10]; [18],98% (active)
same,growth inhibition,[10]; at 50.0 µM,92% (active)
same,growth inhibition,[10]; at 100.0 µM,95% (active)
same,growth inhibition,[11]; at 1.2 µM,-3%
same,growth inhibition,[11]; at 3.7 µM,41%
same,growth inhibition,[11]; at 11.0 µM,98% (active)
same,growth inhibition,[11]; at 33.0 µM,97% (active)
same,growth inhibition,[11]; at 100.0 µM,97% (active)
same,growth inhibition,[12]; at 1.2 µM,8%
same,growth inhibition,[12]; at 3.7 µM,41%
same,growth inhibition,[12]; at 11.0 µM,96% (active)
same,growth inhibition,[12]; at 33.0 µM,97% (active)
same,growth inhibition,[12]; at 100.0 µM,96% (active)
same,growth inhibition,[13]; [17],64%
same,growth inhibition,[13]; [18],98% (active)
same,growth inhibition,[13]; at 50.0 µM,91% (active)
same,growth inhibition,[14]; at 1.2 µM,-15%
same,growth inhibition,[14]; at 3.7 µM,-8%
same,growth inhibition,[14]; at 11.0 µM,90% (active)
same,growth inhibition,[14]; at 33.0 µM,98% (active)
same,growth inhibition,[14]; at 100.0 µM,97% (active)
O=[N+]([O-])c1cccc([N+](=O)[O-])c1S(=O)(=O)c1ccccc1,growth inhibition,[1]; at 1.2 µM,87% (active)
same,growth inhibition,[1]; at 3.7 µM,93% (active)
same,growth inhibition,[1]; at 11.0 µM,97% (active)
same,growth inhibition,[1]; at 33.0 µM,98% (active)
same,growth inhibition,[1]; at 100.0 µM,97% (active)
same,growth inhibition,[2]; at 1.2 µM,20%
same,growth inhibition,[2]; at 3.7 µM,33%
same,growth inhibition,[2]; at 11.0 µM,67%
same,growth inhibition,[2]; at 33.0 µM,89% (active)
same,growth inhibition,[2]; at 100.0 µM,93% (active)
same,growth inhibition,[15]; at 1.2 µM,76% (active)
same,growth inhibition,[15]; at 3.7 µM,88% (active)
same,growth inhibition,[15]; at 11.0 µM,93% (active)
same,growth inhibition,[15]; at 33.0 µM,94% (active)
same,growth inhibition,[15]; at 100.0 µM,92% (active)
same,growth inhibition,[4]; at 1.2 µM,83% (active)
same,growth inhibition,[4]; at 3.7 µM,91% (active)
same,growth inhibition,[4]; [17],82% (active)
same,growth inhibition,[4]; at 11.0 µM,95% (active)
same,growth inhibition,[4]; at 33.0 µM,97% (active)
same,growth inhibition,[4]; [18],87% (active)
same,growth inhibition,[4]; at 50.0 µM,82.8% (active)
same,growth inhibition,[4]; at 100.0 µM,96% (active)
same,growth inhibition,[5]; at 1.2 µM,19%
same,growth inhibition,[5]; at 3.7 µM,37%
same,growth inhibition,[5]; [17],14%
same,growth inhibition,[5]; at 11.0 µM,87% (active)
same,growth inhibition,[5]; at 33.0 µM,96% (active)
same,growth inhibition,[5]; [18],91% (active)
same,growth inhibition,[5]; at 50.0 µM,83.3% (active)
same,growth inhibition,[5]; at 100.0 µM,95% (active)
same,growth inhibition,[7]; [17],2%
same,growth inhibition,[7]; [18],33%
same,growth inhibition,[7]; at 50.0 µM,65.1%
same,growth inhibition,[8]; at 1.2 µM,7%
same,growth inhibition,[8]; at 3.7 µM,4%
same,growth inhibition,[8]; at 11.0 µM,52%
same,growth inhibition,[8]; at 33.0 µM,84% (active)
same,growth inhibition,[8]; at 100.0 µM,85% (active)
same,growth inhibition,[9]; [17],-8%
same,growth inhibition,[9]; [18],76% (active)
same,growth inhibition,[9]; at 50.0 µM,34.8%
same,growth inhibition,[10]; at 1.2 µM,0%
same,growth inhibition,[10]; at 3.7 µM,8%
same,growth inhibition,[10]; [17],5%
same,growth inhibition,[10]; at 11.0 µM,56%
same,growth inhibition,[10]; at 33.0 µM,92% (active)
same,growth inhibition,[10]; [18],88% (active)
same,growth inhibition,[10]; at 50.0 µM,77.6% (active)
same,growth inhibition,[10]; at 100.0 µM,81% (active)
same,growth inhibition,[16]; at 1.2 µM,1%
same,growth inhibition,[16]; at 3.7 µM,22%
same,growth inhibition,[16]; at 11.0 µM,60%
same,growth inhibition,[16]; at 33.0 µM,90% (active)
same,growth inhibition,[16]; at 100.0 µM,94% (active)
same,growth inhibition,[11]; at 1.2 µM,-1%
same,growth inhibition,[11]; at 3.7 µM,22%
same,growth inhibition,[11]; at 11.0 µM,76% (active)
same,growth inhibition,[11]; at 33.0 µM,97% (active)
same,growth inhibition,[11]; at 100.0 µM,95% (active)
same,growth inhibition,[12]; at 1.2 µM,22%
same,growth inhibition,[12]; at 3.7 µM,42%
same,growth inhibition,[12]; at 11.0 µM,75% (active)
same,growth inhibition,[12]; at 33.0 µM,95% (active)
same,growth inhibition,[12]; at 100.0 µM,94% (active)
same,growth inhibition,[13]; [17],41%
same,growth inhibition,[13]; [18],76% (active)
same,growth inhibition,[13]; at 50.0 µM,87.9% (active)
same,growth inhibition,[14]; at 1.2 µM,17%
same,growth inhibition,[14]; at 3.7 µM,30%
same,growth inhibition,[14]; at 11.0 µM,82% (active)
same,growth inhibition,[14]; at 33.0 µM,95% (active)
same,growth inhibition,[14]; at 100.0 µM,95% (active)
